A selection: hits, their analogues and other compounds. The true share with any hit is near 4.6%.
TRHR enhancer: TRH receptor (human) allosteric enhancement | P34981 | TRHR cells, fluo-8 calcium fluorescence, EC20 TRH enhancement | enhancement, % at 2 µM | 360,000 compounds, 0.66% hits | AID 493056; in the data active = enhancement above about 30%
Target sequence (P34981 whole entry, looked up): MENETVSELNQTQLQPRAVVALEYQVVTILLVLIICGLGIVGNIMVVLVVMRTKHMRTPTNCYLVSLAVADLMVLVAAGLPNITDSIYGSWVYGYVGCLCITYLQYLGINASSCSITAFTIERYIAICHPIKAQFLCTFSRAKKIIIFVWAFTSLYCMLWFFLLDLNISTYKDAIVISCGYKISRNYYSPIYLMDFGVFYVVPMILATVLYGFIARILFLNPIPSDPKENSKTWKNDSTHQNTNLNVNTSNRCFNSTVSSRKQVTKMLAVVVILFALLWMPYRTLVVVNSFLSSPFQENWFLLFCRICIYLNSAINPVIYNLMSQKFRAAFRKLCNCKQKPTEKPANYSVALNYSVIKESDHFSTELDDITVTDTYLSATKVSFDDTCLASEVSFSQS
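Enhancer read-out: after compound pinning and an initial kinetic agonist-mode read, an EC20 of TRH (10 nM final) was injected and fluo-8 calcium signal (Ex 480/Em 530) followed at 1 s/cycle for 100 cycles in TRHR-expressing cells.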
D1 potentiator: potentiators of human D1 dopamine receptor; 360,000 compounds, 0.036% hits; potentiation, % at 10 µM; P21728; HEK293 TREx D1 cells, calcium flux, dopamine EC20 potentiation; in the data active = potentiation above about 30%
TRHR ag: agonists of human TRH receptor; TRHR cells, calcium flux fluo-8, FDSS agonist mode; P34981; activation, % at 2 µM; AID 493084; 360,000 compounds, 0.18% hits
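Steps: seed TRHR cells overnight; add fluo-8 no-wash Ca dye, RT 30 min–1.5 h; record 10 s baseline; pin-transfer compounds; monitor fluorescence 1 cycle/s for the agonist window. Calcium increases flag candidate agonists.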
D1 antagonist: human D1 dopamine receptor antagonism; HEK293 TREx D1 cells, calcium flux, dopamine EC80; active compounds read low; P21728; 360,000 compounds, 3.2% hits; activity change, negative = inhibition, % at 10 µM; in the data active = activity change below about -30%
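HEK293 T-REx cells expressing inducible, force-coupled D1 receptor; no-wash Ca dye, 30–90 min RT. Cmpd → 180 s read at 1 Hz → EC80 DA → 180 s read.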
D1 agonist: activates the human D1 dopamine receptor | P21728 | HEK293 T-REx D1 cells, calcium flux, agonist mode | activation, % at 2 µM | 360,000 compounds, 1% hits
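Inducible HEK293 T-REx D1 cells, force-coupled to calcium signalling, were plated at 4000 cells/well with tetracycline and held overnight at 30 C. After no-wash calcium dye loading, compound-evoked calcium rise over 180 s flagged agonists.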
Numbers stand for hits; - = inactive; . = no result shown; ! = not confirmed by another sample. Cut-off read from the data, not from the text of the source, unless noted: active = activation above about 30%; inactive = the rest.

SMILES	TRHR enhancer	D1 potentiator	TRHR ag	D1 antagonist	D1 agonist
CCN1/C(=C/c2ccc3cc(C)ccc3[n+]2CC)Sc2cc(C)c(C)cc21	-	-	-	-	-
Cc1ccc(NC(=O)CCC(=O)NNC(=O)NC23CC4CC(CC(C4)C2)C3)cc1C	-	-	-	-	50
O=C(CN1C(=O)NC(c2ccccc2)(c2ccccc2)C1=O)c1c[nH]c2ccccc12	-	-	-	-	-
S=C(Nc1ccc(Cl)cc1)NC1CCN(Cc2ccccc2)CC1	38	-	-	-78	39
O=C(O)/C=C/c1ccc([N+](=O)[O-])o1	-	-	-	-	-
O=C(Nc1ccc([N+](=O)[O-])cc1)C1CC1(c1ccccc1)c1ccccc1 (stereo unspecified)	-	-	-	-	-
COC(=O)CC(NS(=O)(=O)c1cccs1)c1ccccc1Cl (stereo unspecified)	-	-	-	-	-
CSc1ccc(C(=O)C2CCCN(Cc3cccn3-c3cccnc3)C2)cc1 (stereo unspecified)	-	-	-	-	-
O=S(=O)(NC1=NCCC1)c1cccc(NS(=O)(=O)c2ccc(F)c(Cl)c2)c1	-	-	-	-	-
O=C(/C=C/c1ccccc1)NCCSCc1ccc(Cl)cc1	-	-	-	-	-
COc1cc(OC)c(OC)cc1CCC(C)NCCC(c1ccccc1)c1ccccc1 (stereo unspecified)	-	-	-	-	78
CCO[C@H]1OC(C(=O)O)=C[C@@H](c2ccc3c(c2)OCO3)[C@@H]1CCCO	-	63	-	-	-
COc1cccc(CC(=O)OCC(=O)NNC(=O)c2ccc(Br)cc2)c1	-	.	-	-33	-
Cc1ccc(S(=O)(=O)N(Cc2cccc(C(F)(F)F)c2)C(=O)N2CCN(C)CC2)cc1	-	-	-	-	-
Cc1ccc2c(c1)C(=O)CC1(CCC(C(C)(C)C)CC1)O2 (stereo unspecified)	-	-	-	-31	-
N#CC1=C(S)N(c2ccc(F)cc2)C(c2ccco2)NC1=O (stereo unspecified)	-	-	-	-	-
Fc1ccccc1C1CCN(Cc2nc(COc3ccccc3)no2)C1 (stereo unspecified)	-	-	-	-	-
O=C(/C=C/c1cn(CC(O)CN2CCCCCC2)c2ccccc12)c1ccc(Br)cc1 (stereo unspecified)	-	-	-	-	45.2
Cc1onc(-c2ccccc2)c1C(=O)NNC(=S)NC(=O)c1ccc(Cl)cc1Cl	-	-	35	-	308
Cc1ccnc(N/C=C(\C#N)c2nc(-c3cccc(Br)c3)cs2)c1	-	-	-	-35.8	160.1
Cc1nnc(N2C(=O)C(O)=C(C(=O)c3ccco3)C2c2ccc(C(C)C)cc2)s1 (stereo unspecified)	-	-	-	-	51
Cc1cc(C(=O)OCC(=O)Nc2ccc(S(N)(=O)=O)cc2)c2ccccc2n1	-	-	-	-	-
Cc1ccc2c(c1)c(=O)c(S(=O)(=O)c1ccc(C)c(C)c1)cn2CC(=O)Nc1ccccc1	-	-	-	-47	-
CC(C)Oc1ccc(C(=O)Nc2ccc(S(=O)(=O)N3CCN(C)CC3)cc2)cc1	-	-	-	-53	-
O=C(CCCn1nnnc1CN1CCOCC1)N1CCC(c2ccccc2F)C1 (stereo unspecified)	-	-	-	-	-
SMILES	TRHR enhancer	D1 potentiator	TRHR ag	D1 antagonist	D1 agonist
COc1ccc(CCNC(=O)CCCn2c(=O)c3ccccc3n(Cc3cccc(Cl)c3)c2=O)cc1OC	-	-	-	-	-
CN1CCN(C(=O)c2ccc(CSc3ccc(Cl)cc3)cc2)CC1	-	-	-	-30	-
O=C(Nc1ccc(OC(F)(F)F)cc1)NC1CCC(Oc2ccc(C(=O)O)cc2)CC1 (stereo unspecified)	-	-	-	-	-
O=C(c1ccc(Br)cc1)C1CCc2occc2C1=O (stereo unspecified)	-	-	-	-	-
COc1ccc(/C=C/C(=O)OCC(=O)Nc2cccc(C(C)=O)c2)cc1	37	-	-	-	-
O=C(c1cccc(F)c1)N1CCN(Cc2cccc(Br)c2)CC1	-	-	-	-	-
COc1ccc(CC(=O)Nc2ccc(-c3nc4ccccc4s3)cc2Cl)cc1OC	-	-	-	-	-
COc1ccc(C(=O)Nc2ccc3nc(SCC(=O)N4CCCc5ccccc54)sc3c2)cc1	-	-	-	-	-
CCC(NC(=O)NCc1ccc2c(c1)OCO2)(C(F)(F)F)C(F)(F)F	-	-	-	-	-
Cc1cc(S(=O)(=O)N2CCOCC2)ccc1OCC(=O)N1CCCCC1	-	-	-	-	-
CC(=O)N1N=C2/C(=C/c3ccccc3)CCCC2C1c1ccccc1 (stereo unspecified)	31	-	-	-	-
Cc1ccc(S(=O)(=O)N2CCOCC2)cc1C(=O)OCCOc1cccc(Cl)c1	-	-	-	-	31
O=C(CCNC(=O)c1ccc(Br)cc1)NCC1COc2ccccc2O1 (stereo unspecified)	-	-	-	-41	-
COc1ccc(N=Cc2c[nH][nH]c2=O)cc1	-	-	-	-33	-
CCOC(=O)c1ccc(NC(=S)N2CCSC2c2ccc(OC)cc2)cc1 (stereo unspecified)	-	-	-	-	40.3
O=C(O)c1cc(F)c(S(=O)(=O)N2CCN(S(=O)(=O)c3ccc4c(c3)OCCO4)CC2)cc1F	-	-	-	-	-
CC(=O)c1c(C)[nH]c(C(=O)N(CCc2ccccc2)Cc2ccccc2)c1C	-	-	-	-	-
CCCCNCCOCCOc1ccc(Cl)cc1Br	-	-	-	-41.3	-
O=C(COC(=O)c1ccc(S(=O)(=O)NCc2ccco2)cc1)c1ccccc1	-	-	-	-	-
CC1CCN(C2CCN(S(=O)(=O)c3ccc(F)cc3)CC2)CC1	-	-	-	-33	-
CCCCC(=O)N1C/C=C\C(c2ccc(OC)cc2)N(Cc2ccc(F)cc2)C(=O)[C@H]1Cc1ccccc1 (stereo partly specified)	-	-	-	-	-
Cc1oc2ccc(NS(=O)(=O)c3ccc(F)cc3)cc2c1C(=O)O	-	-	-	-	-
Cc1ccccc1C(=O)N=c1ccn(-c2nc3ccccc3nc2NS(=O)(=O)c2ccc(F)cc2)cc1	-	-	-	-	70.0
Cc1c(C(=O)Nc2ccc(Oc3ccccc3)cc2)sc2nc3n(c(=O)c12)CCC3	-	-	-	-51	-
CS(=O)(=O)N(Cc1ccc(Cl)cc1)c1ccc(C(=O)NCCC2=CCCCC2)cc1	-	-	-	-	-
CCN(Cc1ccccc1)S(=O)(=O)c1ccc(C(=O)N(CCCN(C)C)c2nc3cc4c(cc3s2)OCO4)cc1	-	-	-	-66	-
CC(OC(=O)Cn1[nH]c(=O)c2ccccc2c1=O)C(=O)Nc1ccc(F)cc1 (stereo unspecified)	-	-	-	-30.5	-
C/C(=N/NC(=O)c1ccc2c(c1)OCO2)c1cccc([N+](=O)[O-])c1	-	-	-	-	-

Screens as filed in PubChem BioAssay.
